PubChem BioAssay (NCI)
The panel holds about 83,000 compounds, 20% with a hit somewhere; the sample as a whole holds those more often.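 Single-dose data. Exposure time 48 hours. Values below 10 considered active.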 A number with no mark means an inactive call. Active and inactive are the calls of the source.

Legend:
Experiment in all cases: NCI-60 one-dose screen, 48 h (100 = growth as untreated, 0 = no growth, -100 = all killed)
Conditions in all cases: 10 µM unless noted
SR leukemia = test system: SR leukemia
RPMI-8226 leukemia = test system: RPMI-8226 leukemia
OVCAR-8 ovarian = test system: OVCAR-8 ovarian
OVCAR-5 ovarian = test system: OVCAR-5 ovarian
OVCAR-4 ovarian = test system: OVCAR-4 ovarian
SK-OV-3 ovarian = test system: SK-OV-3 ovarian
IGROV1 ovarian = test system: IGROV1 ovarian
OVCAR-3 ovarian = test system: OVCAR-3 ovarian
HS 578T breast = test system: HS 578T breast
NCI/ADR-RES ovarian = test system: NCI/ADR-RES ovarian
T-47D breast = test system: T-47D breast
BT-549 breast = test system: BT-549 breast
MDA-MB-435 melanoma = test system: MDA-MB-435 melanoma
SW-620 colon = test system: SW-620 colon
MCF7 breast = test system: MCF7 breast
HCT-116 colon = test system: HCT-116 colon
HCC-2998 colon = test system: HCC-2998 colon
KM12 colon = test system: KM12 colon

CCCCCCC1(C)NCCO1 (centres undefined)
growth (SR leukemia): 94.5% | growth (RPMI-8226 leukemia): 101% | growth (OVCAR-8 ovarian): 96.6% | growth (OVCAR-5 ovarian): 110% | growth (OVCAR-4 ovarian): 96% | growth (SK-OV-3 ovarian): 100% | growth (IGROV1 ovarian): 79.8% | growth (OVCAR-3 ovarian): 114% | growth (HS 578T breast): 126% | growth (NCI/ADR-RES ovarian): 108% | growth (T-47D breast): 108% | growth (BT-549 breast): 103% | growth (MDA-MB-435 melanoma): 109% | growth (SW-620 colon): 106% | growth (MCF7 breast): 99.7% | growth (HCT-116 colon): 106% | growth (HCC-2998 colon): 99.2% | growth (KM12 colon): 106%

CCN1CCN(c2cc(C(=O)Nc3nc(-c4cc(OC)c(OC)c(OC)c4)cs3)cc(C(F)(F)F)c2)CC1
growth (SR leukemia): 9.19% (active) | growth (RPMI-8226 leukemia): 56.9% | growth (OVCAR-8 ovarian): 65.1% | growth (OVCAR-5 ovarian): 74.6% | growth (OVCAR-4 ovarian): 68.9% | growth (SK-OV-3 ovarian): 90.5% | growth (IGROV1 ovarian): 41.5% | growth (OVCAR-3 ovarian): 81.3% | growth (HS 578T breast): 68.1% | growth (NCI/ADR-RES ovarian): 55.8% | growth (T-47D breast): 43.7% | growth (BT-549 breast): 75.2% | growth (MDA-MB-435 melanoma): 74.4% | growth (SW-620 colon): 65.6% | growth (MCF7 breast): 39.8% | growth (HCT-116 colon): 33.4% | growth (HCC-2998 colon): 43.9% | growth (KM12 colon): 71.1%

COc1ccc(-c2csc(NC(=O)CSc3nc(-c4ccccc4)cc(=O)[nH]3)n2)cc1
growth (SR leukemia): 61.1% | growth (RPMI-8226 leukemia): 41.8% | growth (OVCAR-8 ovarian): 70.8% | growth (OVCAR-5 ovarian): 94.3% | growth (OVCAR-4 ovarian): 54.2% | growth (SK-OV-3 ovarian): 91% | growth (IGROV1 ovarian): 71.6% | growth (OVCAR-3 ovarian): 72% | growth (HS 578T breast): 84.6% | growth (NCI/ADR-RES ovarian): 51.3% | growth (T-47D breast): 15.1% | growth (BT-549 breast): 8.89% (active) | growth (MDA-MB-435 melanoma): 49.9% | growth (SW-620 colon): 93.5% | growth (MCF7 breast): 50.7% | growth (HCT-116 colon): 35.8% | growth (HCC-2998 colon): 83.5% | growth (KM12 colon): 73.9%
